Assay outcomes from PubChem.
AmpC detergent: inhibitors of E. coli AmpC beta-lactamase with detergent. Potency, µM (highest dose often 114 µM), hits mostly inhibitors. hit rate 0.041% among 370,000. P00811. AmpC hydrolysis of nitrocefin, absorbance 480 nm, 0.01% Triton; note: nearly all actives have a fitted effect of over 25% in size
Target sequence (P00811 whole entry, looked up): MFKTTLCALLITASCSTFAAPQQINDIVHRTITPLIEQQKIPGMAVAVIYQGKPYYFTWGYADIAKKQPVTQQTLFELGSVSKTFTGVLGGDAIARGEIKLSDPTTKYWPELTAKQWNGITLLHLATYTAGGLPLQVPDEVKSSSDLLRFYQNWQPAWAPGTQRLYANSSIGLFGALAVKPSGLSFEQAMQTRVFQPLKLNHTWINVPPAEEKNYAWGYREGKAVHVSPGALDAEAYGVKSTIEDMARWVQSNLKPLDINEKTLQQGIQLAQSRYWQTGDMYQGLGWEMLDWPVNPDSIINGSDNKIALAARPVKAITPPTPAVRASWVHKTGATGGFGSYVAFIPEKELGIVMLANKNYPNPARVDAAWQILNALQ
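AmpC (5.3 nM in the dispensed reagent) in 20 mM phosphate pH 7.0 with 0.01% (detergent screen) or 0.0001% Triton X-100 was preincubated with compounds for 15 min at room temperature. Nitrocefin was then added from an 800 uM solution, and hydrolysis was followed at 480 nm.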
Shiga inhibitor: blocks Shiga toxin action in Vero cells; hit rate 9.2% among 290,000; inhibition, % at 38.7 µM; Vero cells, Shiga toxin protein synthesis inhibition reporter; in the data active = inhibition mostly above about 28%, no sharp cut-off; inactive = mostly below about 43%
CHX counter: affects cycloheximide protein synthesis inhibition readout, counter-screen; hit rate 12% among 300,000; cell reporter, cycloheximide protein synthesis inhibition counterscreen; max response, %; in the data active = max response mostly above about 13%, no sharp cut-off; inactive = mostly below about 14%; note: read at 38.3 µM for the half of the compounds with a filed dose
AmpC no deterg: inhibitors of E. coli AmpC beta-lactamase without detergent. AmpC nitrocefin hydrolysis, absorbance 480 nm, 0.0001% Triton. Potency, µM (highest dose often 57.1 µM), most hits filed as inhibitors. hit rate 0.52% among 330,000. AID 485341; note: nearly all actives have a fitted effect of over 20% in size
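20 mM phosphate pH 7.0 + 0.01% (detergent screen) or 0.0001% Triton X-100; 5.3 nM AmpC reagent; cpd preinc 15 min RT; nitrocefin (800 uM stock) to start; A480 q20 s × 4 min; Activity was normalised to no-enzyme and no-compound control wells.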
NS1 function inh: influenza NS1 inhibition | AID 2326 | Potency, µM (series often up to 46.1 µM) | hit rate 0.4% among 270,000; calls by dose curve; note: actives are rising curves; nearly all actives have a fitted effect of over 50% in size
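In this qHTS, NS1 from influenza A is expressed in budding yeast, where it slows growth. Cells are switched from glucose to 2% galactose medium (pH 6.0, -URA), treated with compound, and growth recovery is read at OD600.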
Large screens that a line does not name were inactive. This is one part of a sample in which hits are shown more often than they occur. Unless noted, calls come from the whole dose curve; as a rule, active = well fitted curve in the direction sought with a large enough effect; inconclusive = small, poorly fitted or top-dose-only effect, or another doubt; inactive = no such curve, though single readings can be large; an effect the other way counts as inactive or inconclusive.

COc1ccc(/C(C)=N/NC(=O)CNC(=O)c2cccnc2)cc1	AmpC detergent inconclusive
C/C(=N\NC(=O)c1cccnc1)c1ccc(OC2OCCOC2Oc2ccc(/C(C)=N/NC(=O)c3cccnc3)cc2)cc1 (configuration not stated)	Shiga inhibitor 53.7, CHX counter 16.3 (no result: NS1 function inh)
Cn1c(=O)oc2cc(S(=O)(=O)Nc3ccc4c(c3)OCO4)ccc21	CHX counter 14
Oc1ccccc1CNc1nc2ccccc2n1CCN1CCCCC1	AmpC detergent inconclusive
COc1ccc(N2CCN(Cc3nc4c(c(=O)[nH]c(=O)n4C)n3CC(C)C)CC2)cc1	none (no result: Shiga inhibitor, CHX counter, AmpC no deterg, NS1 function inh)
COc1cc(CN(C(=O)c2oc3ccccc3c2C)C2CCS(=O)(=O)C2)cc(OC)c1OC (configuration not stated)	none (no result: Shiga inhibitor, CHX counter, AmpC no deterg, NS1 function inh)
NC(=O)c1cccc(N)c1	none (no result: AmpC detergent, Shiga inhibitor, CHX counter, AmpC no deterg)
CC(=O)Nc1cc2nn(-c3ccccc3)nc2cc1Cl	Shiga inhibitor 64, CHX counter 26
CCOC(=O)C1(CCCc2ccccc2)CCN(C(=O)CCc2cnccn2)CC1	none
CCn1c(SCc2nc(-c3ccccc3)no2)nc2ccccc21	none
O=C(N/N=C/c1ccccn1)c1cc([N+](=O)[O-])cc([N+](=O)[O-])c1	none (no result: NS1 function inh)
CCn1cc(C(=O)NC(=S)Nc2ccccc2Br)cn1	Shiga inhibitor 41, CHX counter 23
OC1OC[C@H](O)[C@@H](O)[C@@H]1O (some centres not stated)	none (no result: AmpC detergent, AmpC no deterg, NS1 function inh)
O=c1[nH]c(=S)n(C2CC2)c(O)c1C=NCc1cccnc1	none
Cc1cc(C)c(S(=O)(=O)NCC(=O)NCc2cc(=O)n(C)c(=O)n2C)c(C)c1	none
Brc1c(-c2ccccc2)nc2n1Cc1ccccc1-2	Shiga inhibitor 141, CHX counter 52
COc1ccc(OC)c(S(=O)(=O)Nc2cc3c(C(C)=O)c(C)oc3c3ccccc23)c1	none (no result: Shiga inhibitor, CHX counter, AmpC no deterg, NS1 function inh)
CN(C)c1ccc(/C=C2\CCCCC2=O)cc1	CHX counter 14
O=C(NCc1csc(-c2cccs2)n1)c1ccsc1	Shiga inhibitor 55, CHX counter 22
CCOc1cccc(C(=O)N/N=C/c2ccoc2)c1	Shiga inhibitor 49, CHX counter 24
COc1ccc(C(=O)N/N=C(\C)c2cccc(NC(=O)c3ccc(F)cc3)c2)c(OC)c1	AmpC detergent inconclusive, CHX counter 26
CC(=O)Nc1cccc2c1Cc1ccccc1-2	CHX counter 41
O=C(NC1CCCC1)C(c1cccnc1)N(Cc1ccccc1F)C(=O)c1csnn1 (configuration not stated)	none
CCN(CC)c1ccc(/C=N/NC(=O)c2ccoc2C)cc1	Shiga inhibitor 45, CHX counter 25
O=C(N/N=C/c1c[nH]c2ccccc12)c1ccc(O)c(O)c1	Shiga inhibitor 64, CHX counter 24
O=C(CNC(=O)c1ccncc1)N/N=C/c1cccc([N+](=O)[O-])c1	none (no result: NS1 function inh)
O=C(CC(=O)c1ccccc1)Nc1cccnc1Cl	Shiga inhibitor 73, CHX counter 44
COc1ccc(CSc2nnc(N)s2)cc1F	Shiga inhibitor 86, CHX counter 43
O=C1NC(=S)N/C1=C/c1ccc2ccccc2c1	none
Cc1ccc([N+](=O)[O-])cc1N/C=C1\CCCCC1=O	Shiga inhibitor 93, CHX counter 58 (no result: NS1 function inh)
COc1ccc(-c2[nH]ncc2/C=N\NC(=O)c2ccc(C(C)(C)C)cc2)cc1OC	Shiga inhibitor 76, CHX counter 21
Cc1ccsc1C(=O)OCC(=O)NCCNC(=O)COC(=O)c1sccc1C	none (no result: Shiga inhibitor, CHX counter, NS1 function inh)
CC(NCCC1(C(C)C)CCOC(C)(C)C1)c1cccs1 (configuration not stated)	CHX counter 8.8
CCOc1ccccc1CNC(=O)Cn1nc(N2CCN(c3ccccc3)CC2)ccc1=O	none (no result: Shiga inhibitor, CHX counter, AmpC no deterg, NS1 function inh)
CNS(=O)(=O)c1cn(CC(=O)N2CCN(c3ccccc3F)CC2)cc1S(=O)(=O)NC	none (no result: Shiga inhibitor, CHX counter, AmpC no deterg, NS1 function inh)
Cc1cc(C)cc(NC(=O)c2cc(Cl)sc2Cl)c1	CHX counter 29.7
O=C(OCC#CCSc1nc2ccccc2o1)c1ccco1	Shiga inhibitor 30.8, CHX counter 13.3 (no result: NS1 function inh)
O=C(Nc1ccc2c(c1)OCO2)c1ccc(S(=O)(=O)N2CCCC2)cc1	none
CCOC(=O)c1c(C)[nH]c(=S)c(C#N)c1-c1ccc(OC)cc1	AmpC detergent inconclusive
COCC1CCN(C(=O)c2cc(COc3ccc(F)cc3F)on2)C1 (configuration not stated)	CHX counter 20
COc1ccc2sc(NCc3ccccc3)nc2c1	Shiga inhibitor 145.9, CHX counter 48.4
CN(c1ccccc1)S(=O)(=O)c1cccc(NC(=O)COc2ccccc2)c1	none (no result: Shiga inhibitor, CHX counter, NS1 function inh)
CN(C1=C(N2CCCCC2)C(=O)c2ccccc2C1=O)c1ccccc1	none
Cc1cc(C)nc(SCc2cn3ccccc3n2)n1	CHX counter 22.4
O=C(CCC(=O)Nc1ccc(Br)cc1)N/N=C/c1ccccc1O	CHX counter 21
COc1ccc(N2C(=O)N(Cc3cccc(F)c3)c3ccccc3S2(=O)=O)cc1	AmpC detergent inconclusive (no result: NS1 function inh)
N=C(N)SCc1cn2ccccc2n1	none
Cc1ccccc1OCC(=O)Nc1cccc(N(C)S(C)(=O)=O)c1	Shiga inhibitor active, CHX counter 15, AmpC no deterg inconclusive
Cc1cc(-c2nnc(SCc3cccnc3)o2)no1	none
COc1ccccc1C1Nc2ccccc2NC2=C1C(=O)CC(C)(C)C2 (configuration not stated)	none
O=C(CSc1ccccc1C(=O)O)c1ccc(Cl)cc1	Shiga inhibitor 65.0, CHX counter 29.6
OC(c1ccc(F)cc1)(C1CCCCC1)C(CN1CCOCC1)c1ccccc1 (configuration not stated)	AmpC detergent inconclusive (no result: Shiga inhibitor)
Cn1c(-c2ccccc2)cnc1NCc1ccccc1	AmpC detergent inconclusive, CHX counter 11 (no result: Shiga inhibitor)
CCN(CC)c1ccc(NC(=O)OC)cc1	none
C=CCc1cccc2cc(C(=O)N3CCN(C(=O)c4ccccc4)CC3)c(=O)oc12	none
Cc1ccccc1Cn1cc(S(=O)(=O)c2ccc(Cl)cc2)c(=O)c2cc3c(cc21)OCO3	none (no result: Shiga inhibitor, CHX counter, AmpC no deterg, NS1 function inh)
COC(=O)Cn1c2ccccc2c2nc3ccccc3nc21	none
O=S(=O)(NCCc1ccccc1)c1cccs1	none
CCOc1ccc(/C=C(/NC(=O)c2ccccc2Cl)C(=O)O)cc1	none
COC(=O)c1ccc(NC(=O)CCc2c(C)nc3ncnn3c2C)cc1	none
C(=C\c1ccco1)/c1ccc2ccccc2n1	Shiga inhibitor 52.0, CHX counter 38.0
C=CCn1cnc2c(nnn2-c2ccc(C)c(C)c2)c1=O	Shiga inhibitor 88.0, CHX counter 40.1 (no result: NS1 function inh)
O=C(CSc1ncnc2ccccc12)c1ccc2c(c1)OCCO2	Shiga inhibitor 185, CHX counter 46
